Data reported in PubChem BioAssay (NCI).
About 79,000 compounds went through this panel and 15% of them were active in at least one assay; those are over-represented in the sample as a whole. Active and inactive are the calls of the source. Cut-off read from the data, not from the text of the source: active = growth inhibition above about 70%; inactive = the rest.

Columns and labels:
[1] = NCI Yeast Anticancer Drug Screen. Data for the rad52 strain (AID 147);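 note: 0% = growth of vehicle-treated control cultures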; conditions: S. cerevisiae rad52 mutant growth inhibition, hits give high values
In short: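 Genetically altered yeast (DNA damage repair defect) treated with compound; inhibition calculated relative to vehicle.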

[2] = NCI Yeast Anticancer Drug Screen. Data for the wt1 strain (AID 149);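 note: 0% = growth of vehicle-treated wt1 cultures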; conditions: S. cerevisiae wt1 strain (SPY 50644) growth inhibition, hits give high values
In short: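 wt1 yeast, compound-treated; % growth inhibition vs vehicle control.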

[3] = NCI Yeast Anticancer Drug Screen. Data for the rad50EPP+ strain (AID 151);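 note: 0% = growth of vehicle-treated control cultures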; conditions: S. cerevisiae rad50 mutant strain, hits give high values
In short: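 Strain rad50EPP+; compound exposure; % growth inhibition vs vehicle.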

[4] = NCI Yeast Anticancer Drug Screen. Data for the mgt1 strain (AID 153); conditions: S. cerevisiae mgt1 mutant growth inhibition, hits give high values
In short: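 Read-out: yeast growth inhibition vs vehicle control. Strain mgt1, drawn from a panel altered in DNA damage repair or cell cycle control.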

[5] = NCI Yeast Anticancer Drug Screen. Data for the rad50 strain (AID 155);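 note: 0% = growth of vehicle-only cultures of the same strain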; conditions: S. cerevisiae rad50 strain growth inhibition, hits give high values
In short: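 Genetically altered yeast (DNA repair pathway); compound treatment; growth inhibition vs vehicle ctrl.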

[6] = NCI Yeast Anticancer Drug Screen. Data for the mec2-1 strain (AID 157); conditions: S. cerevisiae mec2-1 strain, hits give high values
In short: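 Cells of the genetically defined mec2-1 yeast strain are incubated with test compound. Inhibition of growth is calculated against vehicle-treated controls.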

[7] = NCI Yeast Anticancer Drug Screen. Data for the rad14 strain (AID 159);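 note: 0% = growth of vehicle-treated control cultures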; conditions: S. cerevisiae rad14 strain growth inhibition, hits give high values
In short: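 Test compounds were applied to a repair-deficient yeast strain. Its growth was then compared with that of cultures given vehicle alone, and inhibition was expressed relative to those controls.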

[8] = NCI Yeast Anticancer Drug Screen. Data for the sgs1 mgt1 strain (AID 161);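 note: 0% = growth of cultures given vehicle only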; conditions: S. cerevisiae sgs1 mgt1 strain, hits give high values
In short: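 Inhibition of yeast growth, normalised to vehicle-treated controls, is reported for a strain bearing genetic alterations in DNA damage repair.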

[9] = NCI Yeast Anticancer Drug Screen. Data for the CLN2oe strain (AID 163);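 note: 0% = growth of vehicle-only control cultures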; conditions: S. cerevisiae CLN2oe strain, hits give high values
In short: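 Strain altered in cell-cycle control, incubated with compound; growth compared to solvent-treated controls.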

[10] = NCI Yeast Anticancer Drug Screen. Data for the cln2 rad14 strain (AID 165);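 note: 0% = growth equal to vehicle treated cultures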; conditions: S. cerevisiae cln2 rad14 strain, hits give high values
In short: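 The screen exposed genetically defined yeast (cln2 rad14) to test compounds and scored growth inhibition relative to vehicle-treated controls.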

[11] = NCI Yeast Anticancer Drug Screen. Data for the bub3 strain (AID 167); conditions: S. cerevisiae bub3 mutant strain, hits give high values
In short: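 Yeast carrying a defined mutation is treated with each compound, and growth is compared with that of vehicle-exposed cells to give inhibition.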

[12] = NCI Yeast Anticancer Drug Screen. Data for the wt2 strain (AID 169);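 note: 0% = growth of vehicle-treated yeast cultures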; conditions: S. cerevisiae wt2 strain growth inhibition, hits give high values
In short: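 Steps: yeast strain treated with compound; growth recorded; inhibition calculated relative to cultures given vehicle alone.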

[13] = NCI Yeast Anticancer Drug Screen. Data for the mlh1 strain (AID 171);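 note: 0% = growth of vehicle-treated control cultures of the same strain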; conditions: S. cerevisiae mlh1 strain growth inhibition, hits give high values
In short: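 Yeast screen: mutant strain plus compound, growth scored against vehicle control wells.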

[14] = NCI Yeast Anticancer Drug Screen. Data for the sgs1 strain (AID 173);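 note: 0% = growth of vehicle-only control cultures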; conditions: S. cerevisiae sgs1 mutant, hits give high values
In short: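 Inhibition of yeast growth served as the measure. The mutant strain was treated with each compound, and growth was normalised to cultures receiving vehicle alone.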

[15] = NCI Yeast Anticancer Drug Screen. Data for the mlh1 rad18 strain (AID 175); conditions: S. cerevisiae mlh1 rad18 strain growth inhibition, hits give high values
In short: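 Compound-treated yeast growth, normalised to vehicle controls. Strain bears defined DNA repair mutations.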

[16] = NCI Yeast Anticancer Drug Screen. Data for the rad18 strain (AID 177); conditions: S. cerevisiae rad18 mutant growth inhibition, hits give high values
In short: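 Inhibition values reflect reduced yeast growth compared with vehicle-treated controls, using a strain engineered with a DNA damage repair defect.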

[17] = at 5.0 µM (retest, dose inferred, filed as 0.5)
[18] = at 50.0 µM (retest, dose inferred, filed as 5.0)

Measured: growth inhibition

CCCCCCCCCCCC(=O)N(C)C
active: [1]; at 100.0 µM 98% | [2]; at 100.0 µM 99% | [3]; at 100.0 µM 90% | [4]; at 100.0 µM 99% | [5]; [18] 92% | [5]; at 50.0 µM 90.5% | [5]; at 100.0 µM 98% | [6]; [18] 96% | [6]; at 50.0 µM 92.7% | [6]; at 100.0 µM 98% | [7]; at 100.0 µM 99% | [8]; [18] 98% | [8]; at 50.0 µM 93.2% | [9]; at 100.0 µM 98% | [10]; [18] 98% | [10]; at 50.0 µM 91.5% | [11]; [18] 97% | [11]; at 50.0 µM 92% | [11]; at 100.0 µM 98% | [12]; at 100.0 µM 99% | [13]; at 100.0 µM 98% | [14]; at 100.0 µM 98% | [15]; [18] 94% | [15]; at 50.0 µM 91% | [16]; at 100.0 µM 98%
inactive: [1]; at 1.2 µM -12% | [1]; at 3.7 µM -6% | [1]; at 11.0 µM -19% | [1]; at 33.0 µM 30% | [2]; at 1.2 µM -15% | [2]; at 3.7 µM -13% | [2]; at 11.0 µM -14% | [2]; at 33.0 µM -14% | [3]; at 1.2 µM 5% | [3]; at 3.7 µM 18% | [3]; at 11.0 µM 20% | [3]; at 33.0 µM 47% | [4]; at 1.2 µM 7% | [4]; at 3.7 µM 3% | [4]; at 11.0 µM 18% | [4]; at 33.0 µM 23% | [5]; at 1.2 µM -2% | [5]; at 3.7 µM -5% | [5]; [17] 38% | [5]; at 11.0 µM -18% | [5]; at 33.0 µM 29% | [6]; at 1.2 µM -34% | [6]; at 3.7 µM -24% | [6]; [17] 42% | [6]; at 11.0 µM -27% | [6]; at 33.0 µM 34% | [7]; at 1.2 µM 7% | [7]; at 3.7 µM 2% | [7]; at 11.0 µM 12% | [7]; at 33.0 µM 34% | [8]; [17] -2% | [9]; at 1.2 µM 2% | [9]; at 3.7 µM 19% | [9]; at 11.0 µM 2% | [9]; at 33.0 µM 0% | [10]; [17] 31% | [11]; at 1.2 µM 3% | [11]; at 3.7 µM -28% | [11]; [17] -4% | [11]; at 11.0 µM 3% | [11]; at 33.0 µM 18% | [12]; at 1.2 µM -6% | [12]; at 3.7 µM -11% | [12]; at 11.0 µM -11% | [12]; at 33.0 µM 29% | [13]; at 1.2 µM -32% | [13]; at 3.7 µM -35% | [13]; at 11.0 µM -26% | [13]; at 33.0 µM -28% | [14]; at 1.2 µM -18% | [14]; at 3.7 µM -8% | [14]; at 11.0 µM -13% | [14]; at 33.0 µM 34% | [15]; [17] 41% | [16]; at 1.2 µM -9% | [16]; at 3.7 µM -4% | [16]; at 11.0 µM -7% | [16]; at 33.0 µM 15%

CN(C)c1ccc(C(C#N)=C(C#N)C#N)cc1
active: [5]; [18] 70% | [5]; at 50.0 µM 88.2% | [6]; [18] 82% | [6]; at 50.0 µM 89.3% | [8]; at 50.0 µM 73.2% | [11]; [18] 77% | [11]; at 50.0 µM 83.4% | [15]; [18] 76% | [15]; at 50.0 µM 89.6%
inactive: [1]; at 1.2 µM -2% | [1]; at 3.7 µM -1% | [1]; at 11.0 µM 2% | [1]; at 33.0 µM 5% | [1]; at 100.0 µM 49% | [2]; at 1.2 µM -6% | [2]; at 3.7 µM -5% | [2]; at 11.0 µM -6% | [2]; at 33.0 µM -4% | [2]; at 100.0 µM 12% | [3]; at 1.2 µM 1% | [3]; at 3.7 µM 3% | [3]; at 11.0 µM 7% | [3]; at 33.0 µM 15% | [3]; at 100.0 µM 50% | [4]; at 1.2 µM -3% | [4]; at 3.7 µM -2% | [4]; at 11.0 µM -1% | [4]; at 33.0 µM -4% | [4]; at 100.0 µM 10% | [5]; at 1.2 µM -2% | [5]; at 3.7 µM -8% | [5]; [17] -127% | [5]; at 11.0 µM 6% | [5]; at 33.0 µM 11% | [5]; at 100.0 µM 62% | [6]; at 1.2 µM 2% | [6]; at 3.7 µM 2% | [6]; [17] -35% | [6]; at 11.0 µM 9% | [6]; at 33.0 µM 3% | [6]; at 100.0 µM 18% | [7]; at 1.2 µM 3% | [7]; at 3.7 µM 8% | [7]; at 11.0 µM 10% | [7]; at 33.0 µM 11% | [7]; at 100.0 µM 33% | [8]; [17] -47% | [8]; [18] 60% | [9]; at 1.2 µM 2% | [9]; at 3.7 µM 7% | [9]; at 11.0 µM 8% | [9]; at 33.0 µM 8% | [9]; at 100.0 µM 16% | [10]; [17] -45% | [10]; [18] 6% | [10]; at 50.0 µM 59.5% | [11]; at 1.2 µM -10% | [11]; at 3.7 µM -5% | [11]; [17] -54% | [11]; at 11.0 µM -5% | [11]; at 33.0 µM -7% | [11]; at 100.0 µM 31% | [12]; at 1.2 µM -2% | [12]; at 3.7 µM 0% | [12]; at 11.0 µM -1% | [12]; at 33.0 µM 0% | [12]; at 100.0 µM 7% | [13]; at 1.2 µM 6% | [13]; at 3.7 µM -6% | [13]; at 11.0 µM -3% | [13]; at 33.0 µM -6% | [13]; at 100.0 µM 17% | [14]; at 1.2 µM -1% | [14]; at 3.7 µM -3% | [14]; at 11.0 µM -3% | [14]; at 33.0 µM -2% | [14]; at 100.0 µM 44% | [15]; [17] -108% | [16]; at 1.2 µM 0% | [16]; at 3.7 µM 1% | [16]; at 11.0 µM 5% | [16]; at 33.0 µM 6% | [16]; at 100.0 µM 39%
